# Records with an inconclusive call do not appear. Where a call stands in place of a potency, no number is given. The source made the active and inactive calls. Calls follow the shape of the dose curve; as a rule, active = well fitted inhibition curve with a large enough effect; inconclusive = small, poorly fitted or top-dose-only effect; inactive = flat fitted curve, though single readings scatter. *1 amine or outer side, *2 acyl side, *3 side chain or, on linkers, in order; H or OH if unused. Where a SMILES comes first, the peptide text is derived from it. Bridges are numbered along the chain shown (N, C = ends). [ ]: non-standard residue; d: D form. The star is where a group is joined. pTerphenylCO(4''-OnC5H11) = CCCCCOc1ccc(-c2ccc(-c3ccc(C(=O)*)cc3)cc2)cc1; Orn(4R-OH,5R-OH) = O=C([C@H](C[C@@H](O)[C@@H](O)N[*:3])N[*:1])[*:2]; hTyr(3S-OH,4S-OH) = N[C@H](C(=O)O)[C@H](O)[C@@H](O)c1ccc(O)cc1; Pro(3S-OH,4S-Me) = C[C@H]1CN[C@H](C(=O)O)[C@H]1O; Hyp = O=C(O)[C@@H]1C[C@@H](O)CN1
# Test: P-glycoprotein substrates identified in KB-8-5-11 adenocarcinoma cell line, qHTS therapeutic library screen (AID 1346987); also: nearly all actives have a fitted effect of over 65% in size
# Settings: KB-8-5-11 (P-gp overexpressing) viability, CellTiter-Glo, 72 h; series mostly up to 44.5 µM
# Method in brief: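 Human cervical adenocarcinoma KB-8-5-11 cells, selected in colchicine to over-express P-gp and assayed without it, were exposed for 72 h to titrated compounds. An ATP-based luminescent viability signal gave AC50.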
# Potency is read from the fitted curve at half-maximal effect.
SMILES,Potency,outcome,"activity change, negative = cytotoxicity"
CCN(Cc1cc(Nc2nc(C)cn3c(-c4cn[nH]c4)cnc23)sn1)C(C)(C)CO,0.411 µM (active),,
C/C=C(/C=C(C)/C=C/C=C/C=C(\C)C(=O)C12OC1C(O)(CCO)NC2=O)C(=O)OC (stereo not drawn),inactive,,
COc1cc2ncnc(Nc3cccc(I)c3)c2cc1OC,5.8 µM (active),,
CC(=O)c1c(C)cc2cccc(O)c2c1O[C@@H]1O[C@H](CO)[C@@H](O)[C@H](O)[C@H]1O,inactive,,
CCN(CC)C(=O)C(c1ccccc1)N1CCN(c2ccc(NC(=O)c3ccccc3-c3cccnc3)cc2F)CC1 (stereo not drawn),inactive,,
COc1cc2c(cc1O)C1(Cc3ccc4c(c3C1O)OCO4)[N+](C)([O-])CC2 (stereo not drawn),inactive,,
O=C(/C=C/c1ccccc1O)O[C@@H]1O[C@H](CO)[C@@H](O)[C@H](O)[C@H]1O,inactive,,
CC/C(C)=C/C(=O)OC1C(OC2(C)CCC3C(C4C(C)CCC42)C3(C)C)OC(C)C(O)C1O (stereo not drawn),inactive,,
CCC/C=C/C(=O)O[C@H]1CC(C)(C)CC2[C@@]13[C@H](O)C[C@]1(C)[C@@]2(CCC2[C@@]4(C)CC[C@H](O[C@@H]5O[C@H](C(=O)O)[C@@H](O)[C@H](O[C@@H]6O[C@H](CO)[C@H](O)[C@H](O)[C@H]6O[C@@H]6O[C@@H](C)[C@H](O)[C@@H](O)[C@H]6O[C@@H]6OC[C@](O)(CO)[C@H]6O)[C@H]5O[C@@H]5O[C@H](CO)[C@H](O)[C@H](O)[C@H]5O)C(C)(C)C4CC[C@]21C)O[C@H]3O (stereo partly drawn),,inactive [at 9.29 µM],
"CCCCCOc1ccc(-c2ccc(-c3ccc(C(=O)N[C@H]4C[C@@H](O)[C@@H](O)NC(=O)[C@@H]5[C@@H](O)[C@@H](C)CN5C(=O)[C@H]([C@@H](C)O)NC(=O)[C@H]([C@H](O)[C@@H](O)c5ccc(O)cc5)NC(=O)[C@@H]5C[C@@H](O)CN5C(=O)[C@H]([C@@H](C)O)NC4=O)cc3)cc2)cc1 ({pTerphenylCO(4''-OnC5H11)}-[Orn(4R-OH,5R-OH)]T[Hyp][hTyr(3S-OH,4S-OH)]T[Pro(3S-OH,4S-Me)]; lactam 1-C)",inactive,,
COc1ccc2[nH]c(=O)c3c(c2c1)OC(C)(C)C=C3,inactive,,
C=C1C(=O)O[C@@H]2/C=C(\CO)CC/C=C(\CO)[C@H](OC(C)=O)C(OC(=O)C(C)CC)C12 (stereo partly drawn),inactive,,
COc1cc2ncc(-c3ccccc3)nc2cc1OC,8.2 µM (active),,
COc1cc(/C=C2\CC[C@H]3COC[C@@H](c4cc(F)c(F)c(F)c4)N3C2=O)ccc1-n1cnc(C)c1,inactive,,
COC1CC(O[C@H]2CC[C@]3(C)C4CC[C@@]5(C)C(=O)[C@]4(CC[C@@H]3C2)CC[C@@H]5C2=CC(=O)OC2)OC(C)C1OC1OC(COC2OC(CO)C(O)C(O)C2O)C(O)C(O)C1O (stereo partly drawn),2.19 µM (active),,
CC1(C)C2CCC(CO[C@@H]3O[C@H](CO[C@@H]4OC[C@](O)(CO)[C@H]4O)[C@@H](O)[C@H](O)[C@H]3O)C1C2 (stereo partly drawn),inactive,,
C[C@H]1CC[C@@]2(OC1)O[C@H]1CC3[C@@H]4CC[C@@H]5C[C@@H](O[C@@H]6O[C@H](CO)[C@@H](O[C@@H]7O[C@H](CO[C@@H]8OC[C@@H](O)[C@H](O)[C@H]8O)[C@@H](O[C@@H]8O[C@H](CO)[C@H](O)[C@H](O)[C@H]8O)[C@H](O)[C@H]7O)[C@H](O)[C@H]6O)CC[C@]5(C)C4CC[C@]3(C)[C@H]1[C@@H]2C (stereo partly drawn),,,3.95% [at 9.29 µM] (inactive)
CCN1CCC[C@@H]1CNC(=O)c1ccc2c(c1)NC(=O)c1cccc(C)c1S2,inactive,,

# From PubChem BioAssay (NCATS)
